Laboratory results: PubChem BioAssay (NCATS)
Values without a mark were called inactive. Records with an inconclusive call do not appear. Entries that show only a call come without a potency. Calls of active or inactive are those of the source. Unless noted, calls come from the whole dose curve; as a rule, active = well fitted curve in the direction sought with a large enough effect; inconclusive = small, poorly fitted or top-dose-only effect, or another doubt; inactive = no such curve, though single readings can be large; an effect the other way counts as inactive or inconclusive.

Legend:
[1] = NS1 protein of Zika virus - qHTS assay to identify small molecule inhibitors in human HEK 293 cells (AID 1347053); note: nearly all actives have a fitted effect of over 55% in size
Summary of the method: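 HEK 293; 20 h pre-culture, 37 C/5% CO2; cpd 1 h pre-infection; ZIKV MR766, MOI = 0.5, 24 h, 37 C; TR-FRET NS1 readout (two anti-NS1 Abs); norm. to no-virus vs infected.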

[2] = biological target: T1, Tyrosine-protein phosphatase non-receptor type substrate 1 (Homo sapiens) + Leukocyte surface antigen CD47 (Homo sapiens) (UniProt P78324+Q08722); assay: CD47-SIRPalpha protein protein interaction - LANCE assay qHTS validation (AID 1347057; active = well fitted curve in the direction sought with a large enough effect in the signal ratio, with a control signal flat, not every such curve was filed as active; the % refers to the signal ratio)
Summary of the method: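 First, His-tagged CD47 and Eu-labelled anti-His antibody met the compound for 30 min; next, site-specifically biotinylated SIRPalpha was added for 30 min; finally streptavidin-APC was added before reading the TR-FRET ratio.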

[3] = biological target: T1, Tyrosine-protein phosphatase non-receptor type substrate 1 (Homo sapiens) + Leukocyte surface antigen CD47 (Homo sapiens); assay: CD47-SIRPalpha protein protein interaction - HTRF assay qHTS validation (AID 1347058; active = well fitted curve in the direction sought with a large enough effect in the signal ratio, not every such curve was filed as active; the % refers to the signal ratio)
Summary of the method: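 TR-FRET read (Ch1/Ch2 ratio) of soluble extracellular CD47 and Avi-biotinylated SIRPalpha domains in PBS pH 7.4 with 0.05% IGEPAL; 7-point compound titration. Sequential 30 min room-temperature steps; non-biotinylated SIRPalpha as control inhibitor.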

[4] = biological target: T1, Tyrosine-protein phosphatase non-receptor type substrate 1 (Homo sapiens) + Leukocyte surface antigen CD47 (Homo sapiens); assay: CD47-SIRPalpha protein protein interaction - Alpha assay qHTS validation (AID 1347059);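 note: bead proximity luminescence from CD47 binding SIRPalpha after compound preincubation with SIRPalpha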
Summary of the method: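 Soluble extracellular domains: Avi-tag biotinylated SIRPalpha (25 nM) preincubated 30 min RT with compound, then 6His-CD47 (12.5 nM) 30 min; Ni-NTA acceptor and streptavidin donor beads (10 ug/mL) 30 min, AlphaScreen read. PBS pH 7.4, 0.05% IGEPAL.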

[5] = biological target: Parathyroid hormone/parathyroid hormone-related peptide receptor (Homo sapiens) (UniProt Q03431); assay: qHTS for PTHR1 Agonists: Optimization Screen against the NCGC LOPAC library (AID 1347079);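 note: GloSensor cAMP luminescence in HEK-293 GP2 cells expressing human PTHR1 with IBMX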
Summary of the method: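 Compounds were tested across a qHTS titration. PTHR1-expressing GP2 cells report cAMP rises via GloSensor luminescence after 1 hr compound exposure at 37C with IBMX present.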

Furin (Homo sapiens) = Furin (Homo sapiens) (UniProt P09958); assay: Furin counterscreen qHTS for Zika virus inhibitors (AID 1347149);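 note: purified recombinant full-length human furin enzyme at 5 nM; fluorescence gain from furin cutting a BOC-RVRR-AMC peptide substrate over 15 min; top concentration of the series differs between compounds; nearly all actives have a fitted effect of over 70% in size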
Summary of the method: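 Fluorogenic cleavage of BOC-RVRR-AMC (2 microM final, Km ~15 µM) was monitored (ex 340, em 450 nm) at 37C after 15 min RT preincubation of 5 nM furin with compounds in HEPES pH 7.0 buffer with CaCl2 and Triton X-100. Percent inhibition was fitted to a 4-parameter Hill curve.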

[6] = system: Zika virus NS2B-NS3 protease (unlinked); assay: Optimization of GU AMC qHTS for Zika virus inhibitors: Unlinked NS2B-NS3 protease assay (AID 1347151); note: nearly all actives have a fitted effect of over 80% in size; note: potency is the fitted concentration of half-maximal effect
Summary of the method: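 Percent inhibition is derived from the 15-min change in AMC fluorescence, normalized against no-inhibitor and no-enzyme controls, then fitted to a 4-parameter Hill curve. Aprotinin was the intraplate control.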

[7] = system: Zika virus NS2B-NS3 protease; assay: Primary screen GU AMC qHTS for Zika virus inhibitors (AID 1347154); note: nearly all actives have a fitted effect of over 70% in size; note: potency is the fitted concentration of half-maximal effect
Summary of the method: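 Unlinked Zika NS2B hydrophilic domain/NS3 protease domain noncovalent complex (25 nM final) in 10 mM Tris-HCl pH 8.0, 0.01% Tween 20, with AMC peptide substrate. Fluorescence (ex 340, em 450 nm) change over 15 min, room temperature; percent inhibition fitted to 4-parameter Hill equation.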

[8] = Confirmatory screen NINDS Rhodamine qHTS for Zika virus inhibitors (AID 1347161); note: potency is the fitted concentration of half-maximal effect; nearly all actives have a fitted effect of over 60% in size
Summary of the method: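 In 10 mM Tris-HCl pH 8.0 containing 0.01% Tween 20, linked NS2B-NS3 protease (25 nM final) is exposed to test compounds for 15 min. Cleavage of 1.5 microM Rhodamine110 substrate is tracked by fluorescence over 15 min.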

[9] = system: Zika virus NS2B-NS3 protease (linked); assay: 384 well plate NINDS AMC confirmatory qHTS for Zika virus inhibitors (AID 1347163); note: potency is the fitted concentration of half-maximal effect; nearly all actives have a fitted effect of over 50% in size
Summary of the method: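 Linked protease 5/30/60 nM final; cpds up to 1 mM final, ~15 min preinc. Substrate Ac-VKTGKR-AMC 30 microM final. RT, dark, 25 min; FI ex 355/em 460; normalized to no-enzyme/no-inhibitor ctrls.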

[10] = system: Zika virus NS2B-NS3 protease (linked construct); assay: 384 well plate NINDS Rhodamine confirmatory qHTS for Zika virus inhibitors (AID 1347164); note: potency is the fitted concentration of half-maximal effect; nearly all actives have a fitted effect of over 65% in size
Summary of the method: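 Compounds are incubated about 15 minutes with linked protease (5, 30 or 60 nM final). Rhodamine 110-tagged Ac-LKRR substrate (10 microM final) is added and fluorescence measured after 25 minutes.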

[11] = biological target: Lysine-specific demethylase 5B (Homo sapiens) (UniProt Q9UGL1); assay: Optimization screen for KDM5B Histone Demethylases FDH coupled qHTS against the LOPAC library (AID 1347166); conditions: KDM5B demethylation, FDH-coupled NADH fluorescence (FDH is formaldehyde dehydrogenase); at 57.5 µM (top of the series)
Summary of the method: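 KDM5BDeltaAP (200nM final) preincubated 10 min with compound, then 12.5uM H3K4Me3, 25uM a-ketoglutarate, ascorbate, Fe(II), NAD+ and FDH added; 50mM HEPES pH 7.5, 0.01% Tween-20. NADH fluorescence (340/450 nm) change over 30 min, room temperature.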

[12] = Vero cells viability qHTS for Zika virus inhibitors (AID 1347167)
Summary of the method: (§1)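 Counter-screen for cytotoxicity of hits from NS2B-NS3 protease qHTS. Overnight-attached cells (2.5 x 10^5 cells/mL, DMEM/4% FBS) were dosed in titration, incubated 24 to 48 hours, then assayed by CellTiter Glo.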

[13] = HepG2 cells viability qHTS for Zika virus inhibitors (AID 1347168)
Summary of the method: as §1

[14] = biological target: N-terminal Xaa-Pro-Lys N-methyltransferase 1 (Homo sapiens) (UniProt Q9BV86); assay: qHTS Assay for Inhibitors of N-terminal methyltransferase 1 (NTMT1): LOPAC validation of the NTMT1 SAHH-coupled ThioGlo3 Assay (AID 1347143); note: nearly all actives have a fitted effect of over 70% in size; note: potency is the fitted concentration of half-maximal effect
Summary of the method: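 Fluorescence read-out (excitation 340nm, emission 450nm) of SAH-derived thiol, measured via SAHH coupling and ThioGlo3, taken immediately and after a 30 min room-temperature reaction, then normalized to the background read. Enzyme: NTMT1 at 125nM; cofactor SAM 100uM in the added reagent.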

[15] = ZIKV-mCherry secondary qHTS for Zika virus inhibitors (AID 1347158); note: top concentration of the series differs between compounds
Summary of the method: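 Vero cells, 5,000/well, plated overnight at 37 °C, then compound added and infected with recombinant ZIKV-mCherry at MOI 1 for 48-72 h. PFA-fixed, Hoechst nuclear stain, high-content imaging; cells with mCherry intensity above 450 RFU scored infected, reported as percent infection.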

N-terminal Xaa-Pro-Lys N-methyltransferase 1 (Homo sapiens), sequence (Q9BV86 whole entry, looked up): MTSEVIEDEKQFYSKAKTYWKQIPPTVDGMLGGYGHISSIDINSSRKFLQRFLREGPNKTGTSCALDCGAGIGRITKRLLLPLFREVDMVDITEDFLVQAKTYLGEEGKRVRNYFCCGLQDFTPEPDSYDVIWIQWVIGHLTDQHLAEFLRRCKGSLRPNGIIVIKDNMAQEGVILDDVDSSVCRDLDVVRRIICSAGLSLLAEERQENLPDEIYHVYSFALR
Lysine-specific demethylase 5B (Homo sapiens), sequence (Q9UGL1 whole entry, looked up): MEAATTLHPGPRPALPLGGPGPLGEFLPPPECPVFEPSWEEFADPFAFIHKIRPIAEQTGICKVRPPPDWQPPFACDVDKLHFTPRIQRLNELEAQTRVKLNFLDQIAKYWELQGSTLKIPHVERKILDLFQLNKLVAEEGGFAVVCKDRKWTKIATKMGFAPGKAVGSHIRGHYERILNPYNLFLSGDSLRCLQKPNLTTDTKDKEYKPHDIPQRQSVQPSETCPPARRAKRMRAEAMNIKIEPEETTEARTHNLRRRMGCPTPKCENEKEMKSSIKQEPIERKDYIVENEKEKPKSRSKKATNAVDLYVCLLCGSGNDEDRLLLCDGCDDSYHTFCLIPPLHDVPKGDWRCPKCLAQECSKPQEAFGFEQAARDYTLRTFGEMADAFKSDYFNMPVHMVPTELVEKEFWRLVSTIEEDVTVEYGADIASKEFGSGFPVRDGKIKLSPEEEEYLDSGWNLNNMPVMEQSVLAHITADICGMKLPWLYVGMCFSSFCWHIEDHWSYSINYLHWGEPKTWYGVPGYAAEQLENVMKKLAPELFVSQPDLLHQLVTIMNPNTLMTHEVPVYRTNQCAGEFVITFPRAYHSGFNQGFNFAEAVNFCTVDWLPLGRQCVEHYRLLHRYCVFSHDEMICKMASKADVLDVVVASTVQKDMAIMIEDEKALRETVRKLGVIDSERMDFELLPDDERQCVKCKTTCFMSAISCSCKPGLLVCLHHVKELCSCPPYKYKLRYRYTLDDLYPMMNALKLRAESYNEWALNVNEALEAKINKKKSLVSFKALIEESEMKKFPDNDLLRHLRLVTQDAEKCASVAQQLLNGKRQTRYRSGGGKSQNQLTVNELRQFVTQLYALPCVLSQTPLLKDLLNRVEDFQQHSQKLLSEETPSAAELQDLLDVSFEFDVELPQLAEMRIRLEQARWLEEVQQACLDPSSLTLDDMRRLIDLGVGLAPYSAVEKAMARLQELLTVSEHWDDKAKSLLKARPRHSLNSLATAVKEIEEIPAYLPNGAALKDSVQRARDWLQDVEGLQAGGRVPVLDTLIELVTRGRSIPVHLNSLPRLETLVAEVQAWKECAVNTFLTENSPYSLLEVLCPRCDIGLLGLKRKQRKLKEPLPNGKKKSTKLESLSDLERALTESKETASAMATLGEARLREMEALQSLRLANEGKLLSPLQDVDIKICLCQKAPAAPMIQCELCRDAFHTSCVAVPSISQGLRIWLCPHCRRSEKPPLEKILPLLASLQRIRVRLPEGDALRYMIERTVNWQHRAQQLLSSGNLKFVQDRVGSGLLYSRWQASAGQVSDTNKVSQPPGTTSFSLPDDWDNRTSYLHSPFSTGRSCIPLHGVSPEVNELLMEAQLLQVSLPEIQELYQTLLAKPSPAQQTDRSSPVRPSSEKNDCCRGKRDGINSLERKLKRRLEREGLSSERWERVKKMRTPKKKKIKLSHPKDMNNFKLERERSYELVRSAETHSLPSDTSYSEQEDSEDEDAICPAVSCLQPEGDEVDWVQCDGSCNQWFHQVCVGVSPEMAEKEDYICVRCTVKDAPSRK
Parathyroid hormone/parathyroid hormone-related peptide receptor (Homo sapiens), sequence (Q03431 whole entry, looked up): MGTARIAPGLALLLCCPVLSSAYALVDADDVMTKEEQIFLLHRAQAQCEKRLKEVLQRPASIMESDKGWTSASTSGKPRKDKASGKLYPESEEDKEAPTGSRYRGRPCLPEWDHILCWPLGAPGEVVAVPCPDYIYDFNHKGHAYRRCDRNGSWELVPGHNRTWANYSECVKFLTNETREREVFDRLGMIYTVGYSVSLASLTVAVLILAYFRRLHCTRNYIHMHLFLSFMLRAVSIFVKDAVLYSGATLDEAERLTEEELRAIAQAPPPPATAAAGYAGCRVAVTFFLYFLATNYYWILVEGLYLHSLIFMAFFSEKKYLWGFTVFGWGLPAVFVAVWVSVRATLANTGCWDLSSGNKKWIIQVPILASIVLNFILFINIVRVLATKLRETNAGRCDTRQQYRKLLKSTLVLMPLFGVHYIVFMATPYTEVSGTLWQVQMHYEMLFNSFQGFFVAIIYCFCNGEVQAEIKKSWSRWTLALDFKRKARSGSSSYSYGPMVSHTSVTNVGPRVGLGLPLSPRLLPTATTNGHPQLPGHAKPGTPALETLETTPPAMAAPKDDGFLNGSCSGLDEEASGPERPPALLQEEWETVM
T1 sequence (P78324 whole entry, looked up): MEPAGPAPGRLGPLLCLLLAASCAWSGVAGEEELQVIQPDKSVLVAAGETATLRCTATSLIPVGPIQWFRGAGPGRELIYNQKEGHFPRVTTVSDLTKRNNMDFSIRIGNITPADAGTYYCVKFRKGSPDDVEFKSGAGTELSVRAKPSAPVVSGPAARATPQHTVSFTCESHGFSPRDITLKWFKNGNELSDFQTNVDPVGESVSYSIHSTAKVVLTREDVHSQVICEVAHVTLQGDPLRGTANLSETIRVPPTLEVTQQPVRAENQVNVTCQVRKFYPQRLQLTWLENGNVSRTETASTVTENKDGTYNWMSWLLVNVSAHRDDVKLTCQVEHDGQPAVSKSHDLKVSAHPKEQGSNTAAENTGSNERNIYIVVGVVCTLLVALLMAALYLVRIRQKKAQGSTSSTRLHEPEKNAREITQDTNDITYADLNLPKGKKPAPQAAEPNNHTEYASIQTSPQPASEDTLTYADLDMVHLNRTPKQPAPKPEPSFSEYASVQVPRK
T1 sequence (Q08722 whole entry, looked up): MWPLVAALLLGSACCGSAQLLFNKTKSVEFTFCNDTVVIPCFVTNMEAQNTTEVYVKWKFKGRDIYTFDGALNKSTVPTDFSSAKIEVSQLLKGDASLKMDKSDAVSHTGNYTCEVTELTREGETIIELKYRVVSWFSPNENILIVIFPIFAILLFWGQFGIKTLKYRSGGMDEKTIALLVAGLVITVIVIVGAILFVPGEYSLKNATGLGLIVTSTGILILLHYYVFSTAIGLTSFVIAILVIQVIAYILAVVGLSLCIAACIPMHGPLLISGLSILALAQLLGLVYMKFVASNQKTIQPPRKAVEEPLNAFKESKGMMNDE
Furin (Homo sapiens), sequence (P09958 whole entry, looked up): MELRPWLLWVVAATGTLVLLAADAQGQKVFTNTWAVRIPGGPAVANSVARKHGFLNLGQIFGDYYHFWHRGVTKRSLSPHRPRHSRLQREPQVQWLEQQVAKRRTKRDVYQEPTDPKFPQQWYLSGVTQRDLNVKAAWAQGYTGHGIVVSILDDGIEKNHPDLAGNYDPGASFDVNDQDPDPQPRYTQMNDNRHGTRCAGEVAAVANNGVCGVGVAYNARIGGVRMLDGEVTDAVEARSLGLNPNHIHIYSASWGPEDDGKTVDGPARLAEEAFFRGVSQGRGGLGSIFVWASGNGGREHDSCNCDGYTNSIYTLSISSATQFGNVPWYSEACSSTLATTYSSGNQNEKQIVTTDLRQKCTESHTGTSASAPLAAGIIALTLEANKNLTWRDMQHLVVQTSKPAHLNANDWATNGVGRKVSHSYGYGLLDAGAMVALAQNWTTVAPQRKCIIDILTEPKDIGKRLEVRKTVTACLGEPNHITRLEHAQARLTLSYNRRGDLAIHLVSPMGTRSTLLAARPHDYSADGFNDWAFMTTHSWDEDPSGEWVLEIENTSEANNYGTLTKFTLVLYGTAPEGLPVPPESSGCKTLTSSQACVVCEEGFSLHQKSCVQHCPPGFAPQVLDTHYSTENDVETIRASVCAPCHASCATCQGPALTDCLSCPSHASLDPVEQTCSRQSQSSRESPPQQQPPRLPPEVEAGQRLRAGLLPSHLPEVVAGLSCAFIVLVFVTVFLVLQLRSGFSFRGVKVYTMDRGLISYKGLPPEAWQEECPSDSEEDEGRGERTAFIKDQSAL

O=C(O)c1ccccc1Nc1cccc(OCc2ccc3ccccc3n2)c1
Potency [1]: inactive
Potency [2]: inactive
outcome [3]: inactive
Potency [4]: inactive
Potency [5]: inactive
Potency (Furin (Homo sapiens)): inactive
Potency [6]: 29.9 µM (active)
Potency [7]: inactive
Potency [8]: 3.49 µM (active)
Potency [9]: 158 µM (active)
Potency [10]: 63.1 µM (active)
activity, negative = inhibition [11]: -2.34%
Potency [12]: inactive
outcome [13]: inactive

Nc1ccc(CCNc2ncnc3c2ncn3C2OC(CO)C(O)C2O)cc1 (centres undefined)
Potency [1]: inactive
Potency [2]: inactive
outcome [3]: inactive
Potency [4]: inactive
Potency [5]: inactive
Potency [6]: inactive
Potency [7]: inactive

CC(=O)SC1CC2=CC(=O)CC[C@]2(C)C2CC[C@@]3(C)C(CC[C@@]34CCC(=O)O4)C12 (some centres undefined)
Potency [1]: inactive
Potency [2]: inactive
outcome [3]: inactive
Potency [4]: inactive
Potency [5]: inactive
Potency [14]: inactive
activity, negative = inhibition [11]: 0.621%

CCn1c(=O)[nH]c2cc(Cl)c(Cl)cc21
Potency [1]: inactive
Potency [2]: inactive
outcome [3]: inactive
Potency [4]: inactive
Potency [5]: inactive
Potency [14]: inactive
Potency [7]: inactive
activity, negative = inhibition [11]: -0.178%

NCCCNCCCCNCCCN
Potency [1]: inactive
Potency [2]: inactive
outcome [3]: inactive
Potency [4]: inactive
Potency [5]: inactive
Potency [6]: inactive
Potency [7]: inactive

C[C@]12C=CC(=O)C=C1CC[C@@H]1C2=CC[C@]2(C)[C@@H](C(=O)CN3CCN(c4cc(N5CCCC5)nc(N5CCCC5)n4)CC3)CC[C@@H]12
Potency [1]: inactive
Potency [2]: inactive
outcome [3]: inactive
Potency [4]: inactive
Potency [5]: inactive
Potency [6]: inactive

Nc1nc2c(cnn2CCc2ccccc2)c2nc(-c3ccco3)nn12
Potency [1]: inactive
Potency [2]: inactive
outcome [3]: inactive
Potency [4]: inactive
Potency [5]: inactive
Potency [6]: 23.8 µM (active)
Potency [7]: inactive

CCCc1c(OCCCOc2ccc(OCC(=O)O)cc2)ccc(C(C)=O)c1O
Potency [1]: inactive
Potency [2]: inactive
outcome [3]: inactive
Potency [4]: inactive
Potency [5]: inactive
Potency (Furin (Homo sapiens)): inactive
Potency [15]: inactive
Potency [8]: 3.5 µM (active)
Potency [9]: 355 µM (active)
Potency [10]: 50.1 µM (active)
activity, negative = inhibition [11]: -6.32%
Potency [12]: inactive
outcome [13]: inactive

NC(=O)CC[C@H](N)C(=O)O
Potency [1]: inactive
Potency [2]: inactive
outcome [3]: inactive
Potency [4]: inactive
Potency [5]: inactive
Potency [14]: inactive
Potency [6]: inactive
activity, negative = inhibition [11]: -1.79%

CC(C)C[C@H](NC(=O)[C@H](O)[C@H](N)Cc1ccccc1)C(=O)O
Potency [1]: inactive
Potency [2]: inactive
outcome [3]: inactive
Potency [4]: inactive
Potency [5]: inactive
Potency [14]: inactive
activity, negative = inhibition [11]: -4.3%

CCSC(=N)N
Potency [1]: inactive
Potency [2]: inactive
outcome [3]: inactive
Potency [4]: inactive
Potency [14]: inactive
Potency [6]: inactive
Potency [7]: inactive
activity, negative = inhibition [11]: -5.42%

Cn1c(=O)c2c(nc(/C=C/c3cccc(Cl)c3)n2C)n(C)c1=O
Potency [1]: inactive
Potency [2]: inactive
outcome [3]: inactive
Potency [4]: inactive
Potency [5]: inactive
Potency [6]: 11.9 µM (active)
activity, negative = inhibition [11]: -517% (active)

CCCn1c(=O)c2c(ncn2C)n(CCC)c1=O
Potency [1]: inactive
Potency [2]: inactive
outcome [3]: inactive
Potency [4]: inactive
Potency [14]: inactive
Potency [7]: inactive
activity, negative = inhibition [11]: -2.62%

NCCCCN
Potency [1]: inactive
Potency [2]: inactive
outcome [3]: inactive
Potency [4]: inactive
Potency [14]: inactive
activity, negative = inhibition [11]: -1.54%

Cc1nc2c(OCc3ccccc3)cccn2c1CC#N
Potency [1]: inactive
Potency [2]: inactive
outcome [3]: inactive
Potency [4]: inactive
Potency [14]: inactive
Potency [7]: inactive
activity, negative = inhibition [11]: 0.134%

CC(C)NCC(O)COc1ccc(CC(N)=O)cc1 (centres undefined)
Potency [1]: inactive
Potency [2]: inactive
outcome [3]: inactive
Potency [4]: inactive
Potency [14]: inactive
Potency [6]: inactive
Potency [7]: inactive
activity, negative = inhibition [11]: -1.35%

Nc1ncnc2c1ncn2C1CCCO1 (centres undefined)
Potency [1]: inactive
Potency [2]: inactive
outcome [3]: inactive
Potency [4]: inactive
Potency [14]: inactive
Potency [6]: inactive
Potency [7]: inactive
activity, negative = inhibition [11]: -7.06%

CN1CCCC1CCOC(C)(c1ccccc1)c1ccc(Cl)cc1 (centres undefined)
Potency [1]: inactive
Potency [2]: inactive
outcome [3]: inactive
Potency [4]: inactive
Potency [5]: inactive
Potency [6]: inactive
activity, negative = inhibition [11]: -0.721%

N[C@H](C(=O)O)[C@H]1C[C@@H]1C(=O)O
Potency [1]: inactive
Potency [2]: inactive
outcome [3]: inactive
Potency [4]: inactive
Potency [14]: inactive
Potency [6]: inactive
Potency [7]: inactive
activity, negative = inhibition [11]: -7.37%

C=CC1(C)CC(=O)C2(O)C(C)(O1)C(OC(C)=O)C(O)C1C(C)(C)CCC(O)C12C (centres undefined)
Potency [1]: inactive
Potency [2]: inactive
outcome [3]: inactive
Potency [4]: inactive
Potency [14]: inactive
activity, negative = inhibition [11]: -2.72%

C=CCn1c(=O)c2c(nc(-c3ccc(S(=O)(=O)O)cc3)n2C)n(C)c1=O
Potency [1]: inactive
Potency [2]: inactive
outcome [3]: inactive
Potency [4]: inactive
Potency [14]: 15.8 µM (active)
Potency [6]: 2.99 µM (active)
Potency [7]: 5.32 µM (active)
activity, negative = inhibition [11]: -806% (active)

OCC1NCC(O)C(O)C1O (centres undefined)
Potency [1]: inactive
Potency [2]: inactive
outcome [3]: inactive
Potency [4]: inactive
Potency [14]: inactive
Potency [6]: inactive
activity, negative = inhibition [11]: -3.55%

COc1cc(N)c(Cl)cc1C(=O)OCCN1CCCCC1
Potency [1]: inactive
Potency [2]: inactive
outcome [3]: inactive
Potency [4]: inactive
Potency [14]: inactive
Potency [6]: inactive
activity, negative = inhibition [11]: -18.2%

CCCCCCCCCCC(C)(C)C(=O)Nc1c(OC)cc(OC)cc1OC
Potency [1]: inactive
Potency [2]: inactive
outcome [3]: inactive
Potency [4]: inactive
Potency [14]: inactive
Potency [7]: inactive
